Shown are actives, neighbours in structure and some others; about 3% of the full set was active somewhere.
IMPase inh: qHTS Assay for Identifying the Cell-Membrane Permeable IMPase Inhibitors; Inositol monophosphatase 1 (Rattus norvegicus), P97697; inhibition (IP1 accumulation), % at 46.1 µM; CHO-M1 cells, IP1 accumulation, HTRF TR-FRET ratio; 120,000 tested, under 10 active; active = well fitted curve in the direction sought with a large enough effect in the signal ratio, not every such curve was filed as active; inconclusive = small, poorly fitted or top-dose-only effect, or a change in a side signal; inactive = no such curve, though single readings can be large or run the other way; the % refers to the signal ratio;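 note: cells stimulated with carbachol in lithium chloride buffer; plate controls were DMSO basal wells for no effect and reference inhibitor wells for full effect; higher means more IMPase inhibition seen as more IP1 and lower FRET ratio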
Target sequence (P97697 whole entry, looked up): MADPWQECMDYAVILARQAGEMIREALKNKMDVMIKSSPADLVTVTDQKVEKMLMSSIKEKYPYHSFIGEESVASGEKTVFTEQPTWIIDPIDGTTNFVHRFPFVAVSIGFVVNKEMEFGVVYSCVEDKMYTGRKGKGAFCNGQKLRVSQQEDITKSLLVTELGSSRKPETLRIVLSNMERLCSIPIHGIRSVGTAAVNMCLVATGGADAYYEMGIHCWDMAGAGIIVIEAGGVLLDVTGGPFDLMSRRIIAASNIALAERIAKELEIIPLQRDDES
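In this qHTS, compounds (final up to 46 uM) act on CHO-M1 cells that are then activated through the M1 receptor with carbachol, in pH 7.4 buffer containing 50 mM LiCl, for 30 min. IP1 accumulation is quantified by the IP-One immunoassay.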
PNC inhibitor: High Content Assay for Compounds that inhibit the Assembly of the Perinucleolar Compartment. AID 2417, 2010. activity change (PNC), negative = inhibition, % at 10 µM. 3.1% of 140,000 active. PC3M PTB-GFP, PNC prevalence imaging, 16 h; stronger effect = lower value;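 active = readout at or below -70, meaning at least 70% loss of cells showing the perinucleolar compartment, a nuclear body marking cancer cells; inconclusive = readout between -30 and a set limit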;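 note: plate controls were DMSO wells for no effect and camptothecin positive control wells for full effect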
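PC3M cells stably expressing PTB-GFP, 750–1000 cells/well, treated 16 h at 37 °C with compound (23 nl of library stock), in duplicate. After paraformaldehyde fixation and Hoechst stain, imaged at 20x; PNC prevalence scored by image analysis.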
ALOX12 inhib: qHTS Assay for Inhibitors of 12-hLO (12-human lipoxygenase) | Potency, µM (titrated, usually from 57.1 µM), inactives show top-dose activity change, negative = inhibition, actives largely listed as inhibitors | Polyunsaturated fatty acid lipoxygenase ALOX12 (Homo sapiens), P18054 | 0.12% of 150,000 active | purified 12-hLO, xylenol orange hydroperoxide absorbance; note: potency is the fitted concentration of half-maximal effect; nearly all actives have a fitted effect of over 55% in size
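150 nM 12hLO, 25 mM Hepes pH 7.0 + 0.01% Triton X-100; cpd preinc 15 min RT; 40 uM arachidonic acid, 30 min RT; Fe-XO 30 min; A573/A405 ratio as read-out.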
15-hLO-2 inh: qHTS Assay for Inhibitors of 15-hLO-2 (15-human lipoxygenase 2). Polyunsaturated fatty acid lipoxygenase ALOX15B (Homo sapiens), O15296. Potency, µM (top dose mostly 57.1 µM), for inactives: at the top dose activity change, negative = inhibition, most hits filed as inhibitors. purified 15hLO-2, xylenol orange hydroperoxide absorbance. 0.56% of 110,000 active. AID 881, 2007; note: potency is the fitted concentration of half-maximal effect; nearly all actives have a fitted effect of over 60% in size
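Enzyme 50 nM, AA 45 uM, 25 mM Hepes pH 7.5 + 0.01% Triton X-100; cpd preinc 15 min RT, rxn 90 min RT; stop/detect with 200 uM XO + 300 uM Fe(II) in 50 mM H2SO4, 30 min; A573/A405.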
An asterisk follows results filed as active; ? = inconclusive; . = no result shown; [ ] = dose if it differs, or a comment. Unless noted, calls come from the whole dose curve; as a rule, active = well fitted curve in the direction sought with a large enough effect; inconclusive = small, poorly fitted or top-dose-only effect, or another doubt; inactive = no such curve, though single readings can be large; an effect the other way counts as inactive or inconclusive. Unless noted, % is set by controls: 0 for no effect and ±100 for the full control effect.

SMILES | IMPase inh | PNC inhibitor | ALOX12 inhib | 15-hLO-2 inh
Cc1noc(C)c1C(=O)N1CCC2(CCN(Cc3cc(C(F)(F)F)cc(C(F)(F)F)c3)CC2)CC1 | . | . | 3.3% | 28.6%
Nn1c(-c2ccco2)n[nH]c1=S | 1.9 | -24.5 | -2.2% | 14.6%
O=C(NCC(c1ccc(F)cc1)N1CCOCC1)c1ccc(Br)o1 (configuration not stated) | 8.8 | -1.5 | 3.5% | -4.9%
Cc1onc(-c2c(F)cccc2Cl)c1C(=O)N[C@H]1C(=O)N2[C@H]1SC(C)(C)[C@H]2C(=O)O | 2.7[20.6 µM] | . | -3.2%[25.6 µM] | 2.4%[25.6 µM]
Cc1nn(-c2ccccc2)c(N2CCCC2)c1/C=N/NC(=O)c1cc(-c2cccnc2)nc2ccccc12 | 10.8 | -17.8 | 0.6% | .
O=C(CCc1ccc(S(=O)(=O)N2CCOCC2)cc1)N/N=C/c1ccc(O)c(O)c1O | . | -110.5* | -5.2% | .
O=[N+]([O-])c1ccc(NNC(=S)Nc2ccccc2)cc1 | 14.8 | 7.1 | ? | 3.98µM*
O=C(NC1CCCCCC1)c1ccccc1-c1ccccc1 | -3.2 | -6.0 | -4.3% | .
Cc1cc(=O)oc2cc(OCC(=O)Nc3nnc(C(C)C)s3)ccc12 | -3.2 | ? | -4.4% | -19.6%
CCOc1ccc(C(=O)NC(=S)NC2CCCC2)cc1[N+](=O)[O-] | . | ? | 28.2µM* | .
O=C(c1cc(-c2cccc(O)c2)on1)N1CCOCC1 | 1.2 | -84.7* | -1.4% | -2.5%
CCOC(=O)N1CCC(Nc2c(NCCCN(CC)Cc3ccccc3)c(=O)c2=O)CC1 | 5.9 | -24.6 | 5.0% | 3.6%
CCCN1C(=O)c2ccc(C(=O)Nc3nccs3)cc2C1=O | 4.1 | -84.6* | -4.8% | -0.3%
COC(=O)c1sc(NC(=S)NC(=O)c2ccccc2)nc1C | -11.9 | -87.6* | -2.6% | .
CCCCCCN1N=C(C)C(C(=O)c2ccc(Cl)cc2)C1=O (configuration not stated) | 1.5 | -2.6 | -24.6% | -21.5%
Cc1cn([C@H]2C[C@H](O)[C@@H](CO)O2)c(=O)[nH]c1=O | -0.4 | . | -2.3%[0.00818 µM] | 17.1%[0.0915 µM]
O=C(/C=C\c1ccc(O)c(O)c1)OCCc1ccccc1 | -3.1 | . | ? | 12.6µM*
CC1(CCc2ccccc2)NC(=S)N(c2ccccc2)N1 (configuration not stated) | . | -123.8* | ? | .
CN(C)c1ccc(/C=N\Nc2nc(-c3ccccc3)cc(=O)[nH]2)cc1 | . | -118.2* | -3.5% | .
Cc1cccc(OCCCC(=O)NC(C)C)c1 | 4.1 | -80.2* | -2.8% | 2.3%
Cc1ccc(NCc2ccccc2OCc2ccccc2F)cc1 | 0.0 | -18.5 | -7.4% | 4.8%
CCC1CSC(Nc2ccc(C(=O)/C=C/c3ccc(Br)cc3)cc2)=N1 (configuration not stated) | . | -102.9* | -0.4% | .
COc1ccc(S(=O)(=O)N(C)c2ccc(OCC(=O)Nc3cc(C)on3)cc2)cc1 | -2.8 | -97.0* | -8.9% | 2.6%
COC(=O)Cc1c(C)c2c(O)cc(C)cc2oc1=O | ? | -0.9 | -3.7% | -6.9%
C=CCCCCCCCCC(=O)O | . | . | -0.7%[0.00818 µM] | -4.9%[0.0915 µM]
SMILES | IMPase inh | PNC inhibitor | ALOX12 inhib | 15-hLO-2 inh
CC(=O)c1ccc(OCC(=O)c2ccc(-c3ccccc3)cc2)cc1 | . | -87.4* | -0.6% | .
CCc1ccc(-c2nc(CN3CCC(C(=O)NCc4ccccc4OC)CC3)c(C)o2)cc1 | ? | -97.5* | -6.0% | 36.4%
C[C@@H]1CC2(OC[C@]3(C)O[C@H]23)O[C@H]2C[C@@]3(C)[C@@H]4CC[C@H]5C(C)(C)C(O[C@@H]6OC[C@@H](O)[C@H](O)[C@H]6O)CC[C@@]56C[C@@]46CC[C@]3(C)[C@@H]12 (some centres not stated) | . | . | 2.0% | 2.1%
COc1ccccc1NC(=O)c1oc2ccc(C)cc2c1C | 2.8 | -80.1* | -5.5% | 4.7%
O=S(=O)(Nc1cc(Sc2cccc3cccnc23)c(O)c2ccccc12)c1ccc(F)cc1 | . | -118.2* | -8.5% | .
CCCn1c(SCC(=O)N2CCc3ccccc32)nnc1-c1ccco1 | -0.9 | -11.8 | 0.2% | 4.2%
CCOc1ccccc1C1Nc2ccccc2-c2nnc(SCc3ccccc3)nc2O1 (configuration not stated) | 7.0 | . | . | .
Cc1ccc(-n2c(=O)c3sccc3n(Cc3cc(=O)n4ccccc4n3)c2=O)cc1F | -2.4 | -6.1 | -5.9% | .
CCNc1nc(NCC)nc(SCCOc2ccc(C)cc2)n1 | . | -113.4* | 1.2% | .
Cc1ccc(NC(=O)CCN2C(=O)CSC2=O)cc1 | 1.0 | -16.6 | 0.3% | .
COc1ccc(NC(=O)c2cc(-c3ccccc3)oc2C)cc1 | . | ? | -2.6% | .
O=S(=O)(N/N=C/c1cccc(OC2CSC2)c1)c1ccccc1 | . | -112.2* | -2.6% | .
CCN1C(=O)c2cccc3c(S(=O)(=O)N(C(=O)c4ccncc4)c4ccc(OC)cc4)ccc1c23 | . | -84.8* | 0.4% | .
O=C(/C=C/c1ccc(O)c(O)c1)OC1C[C@](O)(C(=O)O)C[C@@H](O)[C@H]1O (some centres not stated) | . | . | -1.7% | 2.3%
COc1ccc(NC(=O)c2cc3c(C)nn(-c4ccccc4)c3s2)c(OC)c1 | -23.0 | . | . | .
COc1ccc(OC)c2c(=S)c3ccccc3[nH]c12 | 31.3 | . | 25.1µM* | -6.6%
Cc1cc(S(=O)(=O)Nc2ccc(N(C)C)cc2)c(C)s1 | 11.3 | -23.4 | 4.9% | -10.3%
COc1ccc(-c2nc(NC(=O)c3n[nH]c(=O)c4ccccc34)sc2C)cc1 | . | -114.1* | -0.4% | .
CCCCOc1ccc(C(=O)NNC(=S)NC(=O)CC)cc1 | . | ? | -18.2% | .
CCc1c(C)sc(NC(=O)c2cccs2)c1C(=O)OC(C)C | 5.1 | 18.9 | -7.1% | 8.3%
COc1ccccc1Nc1ncnc2nc[nH]c12 | 3.3 | 45.7 | 3.6% | -3.8%
CCN(CC)CCCN1C(=O)c2oc3ccccc3c(=O)c2C1c1cccc(OC)c1OC (configuration not stated) | 1.1 | 12.0 | -18.3% | 7.2%
O=c1[nH]c(=S)[nH]c2c1CN(CCCN1CCOCC1)CN2 | . | . | -1.8%[11.4 µM] | -2.8%[11.4 µM]
Cc1c(Cl)cnc(NC(=O)COC(=O)c2cc3c(s2)CCC(C)C3)c1Cl (configuration not stated) | -9.1 | 62.4 | -0.8% | .
c1ccc(-c2ccccc2-c2nc(-c3cccnc3)no2)cc1 | 4.2 | -101.4* | 0.0% | 22.8%
SMILES | IMPase inh | PNC inhibitor | ALOX12 inhib | 15-hLO-2 inh
Cc1nc(C)c(C(=O)C2=C(O)C(=O)N(CCCN(C)C)C2c2ccco2)s1 (configuration not stated) | 4.7 | -80.9* | -5.1% | -1.0%
Fc1ccc(CNc2nc(-c3ccco3)cc(C(F)(F)F)n2)cc1 | 9.4 | -28.9 | -18.5% | -9.2%
Cc1ccc(-n2c(=O)c3ccc(C(=O)NCc4ccco4)cc3n(CC(=O)Nc3ccccc3C(F)(F)F)c2=O)cc1 | 0.2 | . | . | .
Cc1cc(C)n2nc(C(=O)OCC(=O)Nc3ccc4c(c3)OCO4)nc2n1 | 0.9 | -94.0* | -2.2% | -2.1%
Cc1nn(-c2ccccc2)c(C)c1NC(=O)COc1ccc(F)cc1Cl | . | -102.4* | -0.1% | .
CCCCC(=O)/C=C/n1c(=S)oc2ccccc21 | . | -116.4* | 2.2% | .
CN1Cc2cccc3c2C(Cc2ccccc2S3)C1 (configuration not stated) | . | -9.4 | -2.8% | .
